From ChEMBL document CHEMBL4808148, “HDAC6 screening dataset using tau-based substrate in an enzymatic assay yields selective inhibitors and activators” (2021)
Values joined by “and” are separate entries in the source; they are usually repeats but may differ in a detail not shown here. Equal entries are not always repeated. Out of some 5,600 compounds screened, about 150 (2.7%) showed an effect of 50% or more. Shown is part of a subset that was picked to be rich in strong results.

Legend:
[1] = target: T1, Protein deacetylase HDAC6 (Homo sapiens) (UniProt Q9UBN7); details: at 10 µM
T1 sequence (whole entry): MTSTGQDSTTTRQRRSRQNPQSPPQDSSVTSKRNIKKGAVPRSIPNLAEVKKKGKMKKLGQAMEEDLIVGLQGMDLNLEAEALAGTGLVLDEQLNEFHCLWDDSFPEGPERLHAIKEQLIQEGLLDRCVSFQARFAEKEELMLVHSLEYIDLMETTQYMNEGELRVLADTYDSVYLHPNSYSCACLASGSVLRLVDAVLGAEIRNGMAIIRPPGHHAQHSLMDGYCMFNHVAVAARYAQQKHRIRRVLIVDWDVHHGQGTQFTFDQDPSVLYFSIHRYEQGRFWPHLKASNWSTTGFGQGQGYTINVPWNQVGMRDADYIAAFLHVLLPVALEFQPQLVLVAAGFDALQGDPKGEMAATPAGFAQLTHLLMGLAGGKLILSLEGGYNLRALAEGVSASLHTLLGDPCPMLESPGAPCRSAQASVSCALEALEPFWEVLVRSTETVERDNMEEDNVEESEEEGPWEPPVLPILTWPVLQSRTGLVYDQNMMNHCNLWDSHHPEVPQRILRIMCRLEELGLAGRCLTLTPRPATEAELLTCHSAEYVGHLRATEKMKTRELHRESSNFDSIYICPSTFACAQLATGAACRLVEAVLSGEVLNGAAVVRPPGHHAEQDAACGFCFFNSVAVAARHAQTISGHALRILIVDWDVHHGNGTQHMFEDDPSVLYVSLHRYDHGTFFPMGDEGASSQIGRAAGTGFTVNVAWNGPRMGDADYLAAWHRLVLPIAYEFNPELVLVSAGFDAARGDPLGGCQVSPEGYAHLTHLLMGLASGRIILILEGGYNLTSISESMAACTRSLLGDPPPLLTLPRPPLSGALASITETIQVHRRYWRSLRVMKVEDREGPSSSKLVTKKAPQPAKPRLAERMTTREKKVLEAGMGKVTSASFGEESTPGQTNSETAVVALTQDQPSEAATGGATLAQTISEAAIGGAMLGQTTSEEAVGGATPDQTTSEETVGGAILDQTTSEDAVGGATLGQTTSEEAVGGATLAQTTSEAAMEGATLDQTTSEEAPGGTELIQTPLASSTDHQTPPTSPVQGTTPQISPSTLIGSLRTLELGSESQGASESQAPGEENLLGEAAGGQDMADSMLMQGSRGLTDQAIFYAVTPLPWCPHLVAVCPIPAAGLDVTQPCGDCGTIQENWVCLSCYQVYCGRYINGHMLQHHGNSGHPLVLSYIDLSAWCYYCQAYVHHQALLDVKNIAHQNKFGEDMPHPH

[2] = target: Protein deacetylase HDAC6 (Homo sapiens) (UniProt Q9UBN7); details: at 10 µM; remark: listed apart in the source

O=C(/C=C/c1ccccc1)NC(NC(=S)Nc1cccc2cccnc12)C(Cl)(Cl)Cl (stereo not drawn)
inhibition [1]: 3.55%

CNC[C@@H]1CC[C@@H](N)[C@H](O[C@H]2[C@H](O)[C@@H](O[C@H]3OC[C@](C)(O)[C@H](NC)[C@H]3O)[C@H](N)C[C@@H]2N)O1
inhibition [1]: -3.43%

CCOc1c(N2CCOCC2)cnn(C)c1=O
inhibition [1]: 2.39%

CC(C)(C)c1ccc(-c2nc3ccccc3[nH]2)cc1
inhibition [1]: 94%

CCC(=O)NO
inhibition [1]: 44.5%

C=CC(=O)N1CCC[C@@H](n2c(=O)n(-c3ccc(Oc4ccccc4)cc3)c3c(N)ncnc32)C1
inhibition [1]: 6.07%

Cn1c(COc2ccc(CC3SC(=O)NC3=O)cc2)nc2ccccc2c1=O (stereo not drawn)
inhibition [1]: 6.76%

O=C(N[C@H]1CCN(C(=O)c2cc(C(F)(F)F)cc(C(F)(F)F)c2)[C@H](Cc2ccc(Cl)cc2)C1)c1ccnc2ccccc12
inhibition [1]: -1.37%

O=C(O)c1ccccc1O
inhibition [1]: 3.65%

CN(C)c1cc(CNCC(C)(C)C)c(O)c2c1C[C@H]1C[C@H]3[C@H](N(C)C)C(O)=C(C(N)=O)C(=O)[C@@]3(O)C(O)=C1C2=O
inhibition [1]: -4.38%

c1ccc(-c2cnn3cc(-c4ccc(OCCN5CCOCC5)cc4)cnc23)cc1
inhibition [1]: 78.4%

CC1(C)[C@@H]2C[C@H]1[C@@](C)(O)[C@@H](O)C2
inhibition [1]: -1.04%

CCC(CC)O[C@@H]1C=C(C(=O)O)C[C@H](N)[C@H]1NC(C)=O
inhibition [1]: 0.57%

CC(=O)N(O)[C@@H]1c2cc(C#N)ccc2OC(C)(C)[C@H]1O
inhibition [1]: -2.08%

CNC(=O)c1cccc2cc(Oc3ccnc4cc(OCC5(N)CC5)c(OC)cc34)ccc12
inhibition [1]: 11.4%

CCS(=O)(=O)N(C)[C@H]1c2cc(C#N)ccc2OC(C)(C)[C@@H]1O
inhibition [1]: -5.99%

CN1CCN(c2cccc(Nc3nc4c(-c5ccc(S(C)(=O)=O)cc5)cccn4n3)c2)CC1
inhibition [1]: -1.82%

N=C(N)NC(=O)c1nc(Cl)c(N)nc1N
inhibition [1]: -8.95%

O=C(NN1C(=O)[C@@H]2[C@@H]3C=C[C@@H]([C@H]4C[C@@H]34)[C@@H]2C1=O)c1ccc(C(F)(F)F)cc1
inhibition [1]: 3.03%

CNc1nc(C)nc(N[C@H]2CCC[C@@H](C(=O)NCc3ccc(C#N)cc3C(F)(F)F)C2)n1
inhibition [1]: -6.75%

CN(C)c1nc(N)c(C(=O)Nc2cccnc2)nc1Cl
inhibition [1]: 80.9%

COc1ccc(S(=O)(=O)N2CCCN(S(=O)(=O)c3ccc(OC)c(OC)c3)CC2)cc1OC
inhibition [1]: -6.17%

Cc1[nH]c(/C=C2\C(=O)Nc3ccc(F)cc32)c(C)c1C(=O)NCCN1CCCC1
inhibition [1]: 2.96%

COCCN1CCC(C(=O)NO)(S(=O)(=O)c2ccc(Oc3ccc(OC(F)(F)F)cc3)cc2)CC1
inhibition [1]: 1.97%

CCC[S+]([O-])c1ccc2[nH]c(NC(=O)OC)nc2c1 (stereo not drawn)
inhibition [1]: 68.9%

CN(C)CCCSc1ccccc1NC(=O)/C=C/c1ccccc1
inhibition [1]: 92.4%

C[C@H]1N=C(N(C)C)N=C(N)N1
inhibition [1]: -1.55%

O=C(O)c1cc(O)c(O)c(O)c1
inhibition [1]: -7.85%

CC[C@H](NC(=O)c1c(O)c(-c2ccccc2)nc2ccccc12)c1ccccc1
inhibition [1]: 2.06%

COc1ccc([C@]2(O)CC[C@H](N3CC[C@@H](NC(=O)CNC(=O)c4cccc(C(F)(F)F)c4)C3)CC2)cn1
inhibition [1]: 0.65%

CC/C(=C(/CC)c1ccc(OP(=O)(O)O)cc1)c1ccc(OP(=O)(O)O)cc1
inhibition [1]: -0.19%

COC(=O)C1=C(C)N(C)C(C)=C(C(=O)OC)C1c1ccc(C(F)(F)F)cc1
inhibition [1]: 1.92%

CSc1nc2ccc3nc(NC(=O)C(c4ccccc4)c4ccccc4)sc3c2s1
inhibition [1]: -1.3%

CCOC(=O)Nc1ccc(NCc2c(C)cc(C)cc2C)cc1N
inhibition [1]: -1.7%

O=C(Nc1cccc(Cl)c1)c1ccccn1
inhibition [1]: 97.2%

COc1cc(N2CCOCC2)ccc1Nc1ncc(Cl)c(Nc2ccccc2NS(C)(=O)=O)n1
inhibition [1]: -0.93%

Cc1cccc(C)c1NC(=O)[C@H]1CCCCN1C
inhibition [1]: 2.44%

Cc1cc(O)cc2c1O[C@@](C)(CCC[C@@H](C)CCC[C@@H](C)CCCC(C)C)CC2
inhibition [1]: -3.19%

O=C(Nc1ccc(Br)cc1)c1cc(Br)cc(Br)c1O
inhibition [1]: 47.3%

Cc1oc2ccccc2c1CNC(=O)NCc1cccs1
inhibition [1]: 2.62%

C[N+](C)(C)[C@@H](Cc1c[nH]c(=S)[nH]1)C(=O)[O-]
inhibition [1]: 0.31%

Cc1nc2ccc(-n3ncc(C(=O)c4cc5ccccc5[nH]4)c3N)cc2[nH]1
inhibition [1]: 95.7%

Cc1nc2cnc3ccc(C#Cc4cccnc4)cc3c2n1-c1ccc(C(C)(C)C#N)cc1
inhibition [1]: 3.93%

Nc1ncnc2c1c(-c1cccc(OCc3ccccc3)c1)cn2[C@H]1C[C@H](CN2CCCC2)C1
inhibition [1]: 8.87%

CC(C)C1=C2[C@H]3CC[C@@H]4[C@@]5(C)CC[C@H](OC(=O)CC(C)(C)C(=O)O)C(C)(C)[C@@H]5CC[C@@]4(C)[C@]3(C)CC[C@@]2([C@@H](O)CN(CCN(C)C)Cc2ccc(Cl)cc2)CC1=O
inhibition [1]: -0.39%

CC(C)c1ccc(C(=O)c2cccs2)c(SCCCCCCCCN(C)C)n1
inhibition [1]: 3.78%

C[C@H](N/C(=N/C#N)Nc1cccc2ncccc12)c1ccccc1
inhibition [1]: -5.84%

COc1ccc(NS(=O)(=O)c2ccc(/N=N/c3ccc(O)c(C(=O)O)c3)cc2)nn1
inhibition [1]: -4.06%

SEVELAMER HYDROCHLORIDE, CHEMBL1201492
inhibition [2]: -4.03%

O=C(NCc1cccc(O)c1)Nc1nc(-c2ccncc2)cs1
inhibition [1]: -5.89% and -0.86%

O=[Si]=O.O=[Si]=O.O=[Si]=O.O=[Si]=O.[O]=[Mg].[O]=[Mg].[O]=[Mg]
inhibition [1]: 97.2%

O=C1NC(=S)NC(=O)C1C(=O)Nc1ccccc1
inhibition [1]: 95%

CCC(=O)O[C@]1(C(=O)COC(C)=O)CC[C@H]2[C@@H]3C[C@H](C)C4=CC(=O)C=C[C@]4(C)[C@H]3[C@@H](O)C[C@@]21C
inhibition [1]: 1.57%

CS(=O)(=O)OC[C@H](O)[C@@H](O)COS(C)(=O)=O
inhibition [1]: 2%

CCCCCCCCC(=O)NCc1ccc(O)c(OC)c1
inhibition [1]: 58.8%

NC(=O)c1ccc(F)c2c1C[C@@H](N(C1CCC1)C1CCC1)CO2
inhibition [1]: -7.93%

O=C1c2cccc(O)c2C(=O)c2c(O)cc(CO)cc21
inhibition [1]: 5.42%

CC(C)Oc1ccc(-c2cnc3c(-c4ccnc5ccccc45)cnn3c2)cc1
inhibition [1]: -1.97%

C[C@H]1NC(=O)NC1=O
inhibition [1]: 0.16%

Cc1[nH]c(/C=C2\C(=O)Nc3cc(-c4ccccc4)ccc32)c(C)c1CCC(=O)O
inhibition [1]: 96.4%

O=C(NO)c1cnc(N2CCN(S(=O)(=O)c3ccc4ccccc4c3)CC2)nc1
inhibition [1]: 96.2%

c1ccc(CN2CCC3(CCc4ccccc43)CC2)cc1
inhibition [1]: -2.02%

CC(C)(O)CC(=O)O
inhibition [1]: 1.27%
